As usually defined, the AC50 is the concentration giving half of the maximal activity seen.

From PubChem BioAssay (EPA / NIEHS) come the findings set out here.

SMILES strings stand for the structures. Records with an inconclusive call do not appear. Calls of active or inactive are those of the source. How the source made its calls: active means hit-call score of the fitted dose curve at least 0.9, where 1 is the maximum; inconclusive means response in the unintended direction; inactive means score below 0.9.

human Adrenergic, Beta 3 Receptor (Adrb3), ADRB3 (gene 155), sequence (P13945 whole entry, looked up): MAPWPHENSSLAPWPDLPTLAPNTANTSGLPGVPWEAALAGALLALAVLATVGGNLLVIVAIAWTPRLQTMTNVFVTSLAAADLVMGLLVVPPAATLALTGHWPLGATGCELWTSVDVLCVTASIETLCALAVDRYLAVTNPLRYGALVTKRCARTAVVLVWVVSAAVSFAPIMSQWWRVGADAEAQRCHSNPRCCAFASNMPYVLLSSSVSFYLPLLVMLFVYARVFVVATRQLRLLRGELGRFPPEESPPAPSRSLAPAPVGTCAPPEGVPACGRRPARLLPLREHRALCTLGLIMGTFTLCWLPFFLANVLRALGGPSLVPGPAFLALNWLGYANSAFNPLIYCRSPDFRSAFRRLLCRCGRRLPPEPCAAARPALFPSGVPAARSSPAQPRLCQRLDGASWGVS

In the test the target is human Adrenergic, Beta 3 Receptor (Adrb3), ADRB3 (gene 155) (UniProt P13945). Put plainly: NVS_GPCR_hAdrb3: NovaScreen (NVS) G Protein-Coupled Receptor Assay for human Adrenergic, Beta 3 Receptor (Adrb3) (AID 2283262). How it is done:
NVS_GPCR_hAdrb3 is a biochemical, single-readout assay that uses extracted gene-proteins from SK-N-MC pretreated with isoproteronol and 8-bromo-cAMP in a cell-free assay. Measurements were taken 1 hour after chemical dosing in a 48-well plate.NVS_GPCR_hAdrb3 is one of one assay component(s) measured or calculated from the NVS_GPCR_hAdrb3 assay. It is designed to make measurements of radioligand binding, a form of binding reporter, as detected with scintillation counting signals by Filter-based radiodetection technology.Data from the assay component NVS_GPCR_hAdrb3 was analyzed into 1 assay endpoint. This assay endpoint, NVS_GPCR_hAdrb3, was analyzed in the positive analysis fitting direction relative to DMSO as the negative control and baseline of activity. Using a type of binding reporter, loss-of-signal activity can be used to understand changes in the binding as they relate to the gene ADRB3. Furthermore, this assay endpoint can be referred to as a primary readout, because the performed assay has only produced 1 assay endpoint. To generalize the intended target to other relatable targets, this assay endpoint is annotated to the gpcr intended target family, where the subfamily is rhodopsin-like receptor.
Binding assays used specific radioligands (tritiated, iodinated) with non-radioactive competitive displacement ligands in agonist or antagonist protocols (as indicated) and various reference compounds and inhibitors to titrate specific binding to receptors and transporters. Most enzyme assays (CYPs, kinases, phosphatases, proteases, HDACs) used recombinant protein and specific substrates (fluorescence mostly, some colorimetric and radioactive) and inhibitors, followed by a biochemical separation of substrate and product. All assays for the biochemical HTS were initially run in duplicate at a single concentration (10 uM for CYP450 assays and 25 uM for all others). […] Each assay was run with positive and negative controls, and concurrent controls on every plate. The follow-up (secondary) screen tested active chemical-pairs in concentration series, as well as a few additional assays not tested in the primary screen, some selected negative inactives, and several cases re-run in the concentration series for confirmatory purposes.
`Cc1occc1C(=O)Nc1ccc(C(=O)N2CCC(F)(F)/C(=C\C(=O)N3CCC(N4CCCCC4)CC3)c3ccccc32)cc1`: the compound was classed as inactive.

On to `CCCCCCCCCCCC[N+](C)(C)C`, for which the concentration at half-maximal activity (AC50) is 25 µM (active).

For the compound `CCN(CC)C(=O)c1cc(S(=O)(=O)Cc2ccccc2)c(N2CCC(c3ccccc3)CC2)cc1N(CC)CCN(C)C`, the compound was classed as inactive.

Regarding `CN(C)C(=O)C1(N2CCCCC2)CCN(CC[C@@]2(c3ccc(Cl)c(Cl)c3)CN(C(=O)c3ccccc3)CCO2)CC1`, the AC50 was 23.6 µM (active).

As for `Cc1oc2c(NC(=O)c3c(Cl)cccc3Cl)cccc2c1C(C)(C)O`, the result was inactive.

Consider `Clc1cc(Cl)c2c(c1)N=C1CCCCCN1C2`, for which the result was inactive.

Regarding `CCOC(=O)O[C@H](C)OC(=O)c1ccc2c(c1)cc(C(=O)NC1CCN(C(C)C)CC1)n2Cc1cc(-c2ccc(Cl)s2)on1`, the AC50 is 20 µM (active).

As for `NCc1cccc(C2CCN(C(=O)c3ccc(C#Cc4ccccc4F)o3)CC2)c1`, the call was inactive.

Regarding `CCCCOC(=O)CC(CC(=O)OCCCC)(OC(C)=O)C(=O)OCCCC`, the compound was classed as inactive.

Regarding `CC/C(=C(/CC)c1ccc(O)cc1)c1ccc(O)cc1`, the AC50 is 13.9 µM (active).

In the case of `CCCCCCCCN(C)CCCCCCCC`, the call was inactive.

Regarding `CN(C)c1ccc(C(=C2C=CC(=[N+](C)C)C=C2)c2ccc(N(C)C)cc2)cc1`, the AC50 is 16.3 µM (active).

Regarding `CC(O)CC(C)(C)O` (centres undefined), the AC50 was 0.159 µM (active).

On to `COc1cccc([C@H](O)C2CCN(CCc3ccc(F)cc3)CC2)c1OC`, for which the compound was classed as inactive.
